High-throughput results (PubChem)
VACV Venus inh: qHTS for Stage-Specific Inhibitors of Vaccinia Orthopoxvirus: Venus Reporter Primary qHTS; Vaccinia virus Venus reporter expression, fluorescence; Potency, µM (highest dose often 36.5 µM), inactives show at the highest dose activity change, negative = inhibition, hits mostly inhibitors; 330,000 tested, 0.46% active; calls by dose curve; tested in A549 cells; further: potency means the concentration at half of the fitted maximal effect; nearly all actives have a fitted effect of over 30% in size
Lassa entry inh: qHTS for Inhibitors of binding or entry into cells for Lassa Virus; Lassa virus pseudotype entry inhibition, cell reporter; Potency, µM (top dose mostly 37.9 µM), for the others: at the top dose activity change, negative = inhibition, actives largely listed as inhibitors; 300,000 tested, 1.2% active; AID 540256, 2011; calls by dose curve; tested in HEK293 cells; further: potency means the concentration at half of the fitted maximal effect; nearly all actives have a fitted effect of over 50% in size
HCMV antiviral: qHTS Assay for inhibitors of the human cytomegalovirus (HCMV); activity change, negative = inhibition, % at 57.5 µM; AID 1259415, 2018; HFF cells, HCMV-luciferase reporter, 72 h; hits give low values; 410,000 tested, 4.5% active; in the data active means activity change below about -60%; inconclusive means no clear call, values can overlap the other calls; inactive means above about -39%
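Screen run at 2 compound doses on HFFs infected with reporter HCMV, MOI 1 PFU/cell. Luciferase activity from cell lysates at 72 h post infection gave inhibition relative to buffer-only and Salinomycin wells.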
VACV mCherry inh: qHTS for Stage-Specific Inhibitors of Vaccinia Orthopoxvirus: mCherry Reporter Primary qHTS | Vaccinia virus mCherry reporter infection, fluorescence | Potency, µM (highest dose often 36.5 µM), without a hit: at the top dose activity change, negative = inhibition, hits mostly inhibitors | 310,000 tested, 0.63% active | AID 720579, 2013; calls by dose curve; tested in A549 cells; further: potency means the concentration at half of the fitted maximal effect; nearly all actives have a fitted effect of over 35% in size
HCV inhibitor: qHTS Assay for Inhibitors of Hepatitis C Virus (HCV); Huh7.5.1 HCVcc-Cre infection, luciferase reporter, 44 h; Potency, µM (titrated, usually from 41.8 µM), without a hit: at the highest dose activity change, negative = inhibition, hits mostly inhibitors; 340,000 tested, 3.4% active; AID 651820, 2012; active means well fitted inhibition curve with a large enough effect; inconclusive means small, poorly fitted or top-dose-only effect, or another doubt; inactive means no such curve, though single readings can be large or run the other way; further: potency means the concentration at half of the fitted maximal effect
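Cells seeded at 1,000/well and cultured 4 h, then compounds added followed by HCVcc-Cre virus (~0.5 moi). After 44 h further culture, luciferase substrate was added, plates held 15 min at room temperature, and luminescence read for 15 sec.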
Marburg entry inh: qHTS for inhibitors of binding or entry into cells for Marburg Virus | 300,000 tested, 1.8% active | Marburg virus pseudotyped entry inhibition, cell reporter | Potency, µM (series often up to 37.8 µM), for inactives: at the highest dose activity change, negative = inhibition, usual class: inhibitors; calls by dose curve; tested in HEK293 cells; further: potency means the concentration at half of the fitted maximal effect
An asterisk follows results filed as active; i = inactive; ? = inconclusive; . = not tested or not shown; + = active, no number; [ ] = remark or other dose. Only some compounds are listed: those with a hit (about 7.8% of all), similar ones and a draw of the others. On the % scale 0 is the no-effect control and ±100 the full control effect.

SMILES	VACV Venus inh	Lassa entry inh	HCMV antiviral	VACV mCherry inh	HCV inhibitor	Marburg entry inh
C=C[C@@H]1c2c(F)cccc2N(S(=O)(=O)c2ccc(C)cc2)[C@H](c2ccc(OC(C)=O)cc2)C1(C#N)C#N	?	.	-32	?	22µM*	.
COc1ccc(OCCN2CCN(C(=O)c3ccc(OC)cc3)CC2)cc1	-11%	?	-90*	-9%	10µM*	?
Cn1c(=O)c2ncn(CC(=O)Nc3cccc(-c4nc5ccccc5s4)c3)c2n(C)c1=O	-6%	?	11	i	10µM*	?
CCN1CCN(c2ccc(NC(=O)c3ccc(Cl)c(S(=O)(=O)N4CCCC4)c3)cc2)CC1	-19%	?	-22	0%	18µM*	?
CCN(CC)S(=O)(=O)c1ccc(NC(=O)c2ccc3c(=O)n4c(nc3c2)CCCCC4)cc1	?	?	-93*	?	.	?
CCCCc1c(-c2cccc(Br)c2)ncn1CCc1ccccc1OC	-17%	.	-101*	-16%	.	.
CCCn1nc(C(=O)Nc2cc(OCC)c(N3CCOCC3)cc2OCC)c2ccccc2c1=O	.	.	-92*	.	-19%	.
Cc1cc(C)cc(NC(=O)c2ccc(CN3CCc4ccccc4C3)cc2)c1	-19%	-7%	?	?	?	?
Cc1ccc(S(=O)(=O)N2C[C@@H]3[C@H]4CC[C@H](C4)[C@@H]3[C@@H](C)[C@@H]2c2cn(Cc3ccccc3)c3ncccc23)cc1	-24%	.	?	i	4%	.
O=[N+]([O-])c1cnccc1Nc1ccc(Cl)cc1	-17%	2%	?	i	3%	-14%
CN1/C(=C\C(=O)Nc2cccc(Cl)c2)C(C)(C)c2ccccc21	-10%	-27%[46.1 µM]	?	-23%	32µM*	?
COc1ccc(S(=O)(=O)Nc2cc(C)c(O)c(S(=O)(=O)c3ccccc3)c2)cc1	.	7%	-4	.	6%	?
CNCCC[C@]12CC[C@H](C3=C1CCCC3)C1CCCCC12 (some centres undefined)	.	.	.	.	.	4.6µM*
COc1cccc(CNC(=O)c2c(OC)cc(=O)n3c2CCN(C(=O)C2=C(C)OCCO2)CC3)c1	-8%	.	.	-12%	.	.
CCOC(=O)N1CCc2c(sc(NCc3cccc(F)c3)c2C(=O)Nc2ccc(OCC)cc2)C1	-8%[7.34 µM]	0%[46.1 µM]	-2	-5%[7.34 µM]	.	.
COc1ccc(Nc2c3c(nc4ccc(NC(=O)c5ccc(F)cc5)cc24)CCCC3)cc1OC	-21%	-26%[46.1 µM]	-39	-16%	.	?
Cc1ccccc1NC(=S)N1CCCN(Cc2ccc(F)cc2)C1	.	.	-32	.	-24%	.
Cc1ccc(-n2nc3ccc(N)cc3n2)cc1	-5%	11µM*	63	-10%	?	?
COC(=O)[C@]1(C#N)CC(=O)N([C@H](c2ccccc2)[C@H](O)c2ccccc2)[C@@H]1c1ccccc1	.	.	-10	.	.	.
Cc1ccc(NC(=O)c2oc3ccccc3c2NC(=O)Cc2ccccc2)cc1	-12%	4%[46.1 µM]	-17	-14%	.	-11%[46.1 µM]
Cc1onc(-c2ccccc2)c1C(=O)NC(=S)Nc1sc2c(c1C#N)CCCC2	.	5%	-25	.	1%	-2%
c1coc(CNc2ncnc3c2[nH]c2ccccc23)c1	?	.	.	-21%	.	.
N#Cc1nc(/C=C/c2ccc(F)cc2)oc1N1CCCCC1	4%	4%[46.1 µM]	0	-10%	.	-6%[46.1 µM]
Cc1ccc(CCNC(=O)c2ccc3c(Cl)c4c(nc3c2)CCCC4)cc1	1%	-13%[46.1 µM]	-24	-11%	.	9%[46.1 µM]
COC(=O)C1=CN(c2ccc(OC)cc2)C(N)=C(C#N)C1c1cccc2ccccc12 (centres undefined)	-15%	.	?	?	.	.
SMILES	VACV Venus inh	Lassa entry inh	HCMV antiviral	VACV mCherry inh	HCV inhibitor	Marburg entry inh
CC(C)c1ccc(S(=O)(=O)c2cnc(SCC(=O)Nc3cccc(C(F)(F)F)c3)nc2N)cc1	-8%	-5%[46.1 µM]	-24	3%	.	.
CCCCNC(=O)CC1Nc2cc(C)c(C)cc2NC1=O (centres undefined)	1%	13%[46.1 µM]	-14	1%	.	7%[46.1 µM]
O=C(Cc1coc2cc(O)ccc12)N1CCN(S(=O)(=O)c2ccc(Br)cc2)CC1	.	.	-33	.	11µM*	.
Clc1nc(NCC2CCCO2)c2[nH]cnc2n1 (centres undefined)	-14%	.	.	-24%	.	.
N#C/C(=C\c1ccccn1)c1ccccn1	?	?	-74*	3.5µM*	?	?
O=[N+]([O-])c1ccc(Cl)c(/C=N/n2c(-c3ccncc3)n[nH]c2=S)c1	-5%[7.34 µM]	2%	-67*	i[7.34 µM]	14%	18%[46.1 µM]
CC(=O)c1ccc(N2CCN(C(=O)CCc3nnc4n(C)c(=O)c5sccc5n34)CC2)cc1	-17%	-13%[46.1 µM]	12	-10%	.	6%[46.1 µM]
CCn1c2ccccc2c2cc(NC(=O)c3cccc([N+](=O)[O-])c3C)ccc21	?	-28%	?	?	4µM*	?
COc1cc2c(cc1NC(=O)Cc1ccc(C)cc1)oc1ccccc12	.	9%	-28	.	10µM*	?
Nc1c(Cl)cc(C(=O)NC2CC2)cc1Cl	-16%	0%[46.1 µM]	2	i	-2%	11µM*
Cc1cccc(-c2nc(CN3CCCC(C(=O)NC4CCCC4)C3)c(C)o2)c1 (centres undefined)	.	7%	29	.	?	15µM*
CCCCCc1nc2sc3c(c2c(=O)n1NC(=O)c1ccc([N+](=O)[O-])cc1)CC(C)(C)OC3	?	?	-89*	-3%	?	?
CCCCn1c(NCc2ccccc2NS(=O)(=O)c2ccc(C)cc2)nc2ccccc21	?	?	-23	.	?	11µM*
CCn1cc(Cl)c(C(=O)Nc2cccc(C(F)(F)F)c2)n1	-4%	-15%	7	-14%	1%	-16%[46.1 µM]
CCOc1ccc2nc(N(CCCN(C)C)C(=O)c3ccc(S(=O)(=O)N4CCCC4)cc3)sc2c1	.	.	-18	.	-25%	.
CC(=O)N1c2ccc(S(=O)(=O)N3CCC(C(=O)Nc4ccc(C)cn4)CC3)cc2CC1C (centres undefined)	.	.	-80*	.	11µM*	.
COc1ccc(NC(=O)N2CCCC(c3nc(-c4ccc(OC)cc4)no3)C2)cc1 (centres undefined)	-21%	?	?	i	22µM*	?
COC(=O)c1cc2c(ccn2-c2ccc(F)cc2)n1CC(C)C	.	0%	-6	.	11µM*	0%
O=C1CCc2cc(S(=O)(=O)N3CCC(C(=O)NCCC4=CCCCC4)CC3)ccc2N1	-9%	.	-99*	-13%	-8%	.
O=C(Cc1cccs1)N[C@@H]1c2ccccc2CC[C@H]1OCc1ccccc1	-9%	.	-99*	i	0%	.
O=C(Cn1c(=O)n(Cc2ccc(C(=O)NCc3ccccc3Cl)cc2)c(=O)c2ccccc21)Nc1ccc(F)c(Cl)c1	0%	?	19	-5%	.	2%[46.1 µM]
CCOc1ccc(S(=O)(=O)N(CC)CC)cc1NS(=O)(=O)c1ccc(F)c(F)c1F	4.5µM*	0%	-20	4µM*	16%	-20%
